Laboratory results taken from PubChem BioAssay.
Results filed as inconclusive are left out. Calls of active or inactive are those of the source. Unless noted, the limit is not given here; nearly all actives have AC50 up to about 30 µM.

Tests used:
[1] = viability loss in pontine glioma line – cell-based, JHH-DIPG-1, MIPE4.0, CellTiter-Glo, qHTS, dose response (AID 1347062; cut-off not given, nearly all actives have AC50 up to about 27 µM;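 as to AC50: cells exposed to compound for two days before readout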); conditions: JHH-DIPG-1 viability, CellTiter-Glo ATP luminescence
[2] = viability loss in pontine glioma line – cell-based, SU-DIPG-IV, MIPE4.0, CellTiter-Glo, qHTS, dose response (AID 1347063); conditions: CellTiter-Glo ATP luminescence;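 also: compound exposure lasted 48 hours before the viability readout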
[3] = viability loss in pontine glioma line – cell-based, SU-DIPG-XIII, MIPE5.0, CellTiter-Glo, qHTS, dose response (AID 1347064; cut-off not given, nearly all actives have AC50 up to about 23 µM;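 as to AC50: cells exposed to compound for 48 hours before the viability read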); conditions: CellTiter-Glo ATP luminescence
[4] = viability loss in pontine glioma line – cell-based, SU-DIPG-XXV, MIPE5.0, CellTiter-Glo, qHTS, dose response (AID 1347065; cut-off not given, nearly all actives have AC50 up to about 26 µM;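 also: cells exposed to compound for 48 hours before ATP readout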); conditions: CellTiter-Glo ATP luminescence
[5] = growth inhibition of DIPG cells – cell-based, MIPE4.0 library, CellTiter-Glo luminescence, qHTS (AID 1347066); conditions: SU-DIPG-VI viability, CellTiter-Glo ATP luminescence;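 also: cells exposed to compound for 48 hours before readout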
[6] = JHH-DIPG-1 glioma cell viability, MIPE5.0 library, CellTiter-Glo luminescence, qHTS (AID 1347067; cut-off not given, nearly all actives have AC50 up to about 26 µM;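 also: cells exposed to compound for 48 hours before readout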); conditions: JHH-DIPG-1 glioma viability, CellTiter-Glo ATP luminescence
[7] = growth inhibition of DIPG cells – cell-based, MIPE5.0 library, qHTS (AID 1347068; cut-off not given, nearly all actives have IC50 up to about 30 µM;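 as to IC50: cells exposed to compound for 48 hours before viability readout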); conditions: SU-DIPG-XXV viability
[8] = viability loss with induced miR-34 in A549 – imaging, A549 dox-inducible miR-34, nuclei and caspase counts, primary screen (AID 1347080;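 active = compounds whose cell count with miR-34 switched on is under 0.7 times the count with it off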); conditions: A549 miR-34 inducible, Hoechst nuclei count, 48 h
[9] = MELAS cybrid and Rieske KO viability enhancers – cell-based, MELAS cybrids, Rieske KO mouse fibroblasts, CellTiter-Glo, primary screen (AID 1508586;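 active = mean z-score across replicates of 1.96 or higher in either the MELAS or the Rieske mutant cell line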;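 also: z relative to plate mean and SD of compound and empty wells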); conditions: low glucose
[10] = viability loss in pontine glioma line – cell-based, SU-DIPG-XIII, MIPE4.0, CellTiter-Glo, qHTS, dose response (AID 1347061; cut-off not given, nearly all actives have AC50 up to about 37 µM;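 also: cells exposed to compound for 48 hours before readout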); conditions: CellTiter-Glo ATP luminescence

Cc1noc(-c2ccc(CSCCC(=O)O)cc2)c1NC(=O)OC(C)c1ccccc1Cl (stereo not given)
6620: cell count ([8]; measured here: total cells with miR-34 induction, stronger effect = lower value)
0.718: z-score ([9]; Rieske KO mouse fibroblast survival, CellTiter-Glo 72 h)
7460: cell count ([8]; measured here: total cells without miR-34 induction)
inactive: outcome [1] | outcome [2] | outcome [3] | outcome [4] | outcome [5] | outcome [6] | outcome [7] | fold change ([8]; stronger effect = lower value, cell number ratio, induced over uninduced) 0.888 | z-score ([9]; MELAS cybrid survival, CellTiter-Glo 48 h, stronger effect = higher value) -0.439
1.07: fold change ([8]; measured here: relative caspase fold change +Dox/-Dox)

CC(C)(N)c1ccc(-c2nc3ccccc3nc2-c2ccccc2)cc1
active: AC50 [1] 23.5 µM | AC50 [2] 26.4 µM | AC50 [4] 23.5 µM

Cc1cccc2c1CC[C@H](CN1CCC(c3c(Cl)cccc3Cl)CC1)C[C@@H]2O
inactive: outcome [10] | outcome [5]

Cc1cn2cc(C(=O)N(C)CCO)cc(N[C@@H]3CCOc4cccc(C)c43)c2n1
inactive: outcome [1] | outcome [2] | outcome [3] | outcome [5] | outcome [6] | outcome [7]

COc1cc(C(=O)NC2CCN(C)CC2)ccc1Nc1ncc2c(n1)N(C1CCCC1)CCC(=O)N2C(C)C
inactive: outcome [7]
active: AC50 [1] 16.6 µM | AC50 [2] 7.43 µM | AC50 [4] 23.5 µM | AC50 [6] 23.5 µM

C[C@H](NC(=O)[C@@H](O)c1cc(F)cc(F)c1)C(=O)N[C@@H]1C(=O)N(C)c2ccccc2-c2ccccc21
inactive: outcome [1] | outcome [2] | outcome [3] | outcome [5] | outcome [6] | outcome [7]

CCn1c(=O)c2c(nc(/C=C/c3ccc(OC)c(OC)c3)n2C)n(CC)c1=O
inactive: outcome [1] | outcome [2] | outcome [3] | outcome [5] | outcome [6] | outcome [7]

CN(C)c1nc(Cc2ccc(NC(=O)c3ccc4ccccc4c3)cc2)nc(Cl)c1CC(=O)O
inactive: outcome [10] | outcome [5]

c1cc(N[C@@H]2CCNC2)nc(-c2cnc3ccc(-c4cn[nH]c4)cn23)c1
active: AC50 [1] 11.8 µM | AC50 [2] 14.8 µM | AC50 [3] 14.8 µM | AC50 [4] 16.6 µM | AC50 [5] 18.7 µM | AC50 [6] 16.6 µM | IC50 [7] 11.8 µM
